# Results taken from article PMC5540273 (PLoS ONE, 2017).
# What was measured:
# AAK1 = details: concentration: 1 μM, replicates: in singlicate; n = 1
# ABL1-nonphosphorylated = details: concentration: 1 μM, replicates: in singlicate; n = 1
# ABL1-phosphorylated = details: concentration: 1 μM, replicates: in singlicate; n = 1
# ABL2 = details: concentration: 1 μM, replicates: in singlicate; n = 1
# ACVR1B = details: concentration: 1 μM, replicates: in singlicate; n = 1
# ACVR1 = details: concentration: 1 μM, replicates: in singlicate; n = 1
# ACVR2A = details: concentration: 1 μM, replicates: in singlicate; n = 1
# ACVR2B = details: concentration: 1 μM, replicates: in singlicate; n = 1
# ACVRL1 = details: concentration: 1 μM, replicates: in singlicate; n = 1
# ADCK3 = test system: T1, ADCK3; details: concentration: 1 μM, replicates: in singlicate; n = 1
# T1 construct: gene CABC1
# ADCK4 = details: concentration: 1 μM, replicates: in singlicate; n = 1
# AKT1 = details: concentration: 1 μM, replicates: in singlicate; n = 1
# AKT2 = details: concentration: 1 μM, replicates: in singlicate; n = 1
# AKT3 = details: concentration: 1 μM, replicates: in singlicate; n = 1
# ALK = details: concentration: 1 μM, replicates: in singlicate; n = 1
# YSK4 = test system: T2, YSK4
# T2 construct: gene MAP3K19
# p38-alpha = test system: T3, p38-alpha
# T3 construct: gene MAPK14
# p38-beta = test system: T4, p38-beta
# T4 construct: gene MAPK11
# 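Throughout, for %Inh: KINOMEscan kinase panel screen.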
# 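Throughout, for Kd: kd values determined as follow-up on hits from a single-replicate KINOMEscan panel screen.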
Structure (SMILES),%Inh (AAK1),%Inh (ABL1-nonphosphorylated),%Inh (ABL1-phosphorylated),%Inh (ABL2),%Inh (ACVR1B),%Inh (ACVR1),%Inh (ACVR2A),%Inh (ACVR2B),%Inh (ACVRL1),%Inh (ADCK3),%Inh (ADCK4),%Inh (AKT1),%Inh (AKT2),%Inh (AKT3),%Inh (ALK),Kd (YSK4),Kd (p38-alpha),Kd (p38-beta)
Nc1ncnc2occ(-c3ccc4c(c3)CCN4C(=O)Cc3cc(F)ccc3F)c12 [GSK2645446],53%,27%,3%,13%,0%,0%,0%,0%,0%,8%,0%,0%,0%,0%,0%,–,–,–
O=C1NC(=O)C(c2ccc(Cl)cc2)=C1Nc1ccc(O)cc1 [SB-340867],3%,28%,0%,0%,0%,11%,0%,0%,0%,0%,0%,1%,0%,0%,0%,–,–,–
COC(=O)C(Cc1ccccc1)NC(=O)NC1CCN(c2ccnc(Nc3ccc(F)cc3)n2)C1 (stereo not drawn) [GSK1379714],0%,0%,0%,0%,0%,6%,0%,6%,0%,21%,36%,0%,0%,0%,0%,1400 nM,–,–
FC(F)(F)c1ccccc1-c1cc(-c2c[nH]nc2-c2ccccn2)ccn1 [GW679396],21%,0%,0%,1%,0%,0%,3%,17%,0%,4%,0%,0%,7%,16%,18%,–,310 nM,–
O=C(Nc1n[nH]c2nc(-c3cccs3)c(Br)cc12)C1CC1 [SB-735297],10%,52%,30%,0%,0%,27%,0%,0%,0%,0%,0%,0%,0%,0%,0%,200 nM,–,–
Cc1cccc2c(-c3ccncn3)c(-c3ccc(F)cc3)nn12 [GW515532],0%,0%,0%,2%,2%,0%,19%,37%,21%,40%,40%,0%,8%,0%,23%,–,1300 nM,–
Fc1ccc(-c2nn3cccc(F)c3c2-c2ccncc2)cc1 [GW475620],13%,0%,0%,2%,23%,11%,0%,47%,22%,12%,9%,0%,14%,29%,16%,–,140 nM,–
Fc1ccc(-c2nc3n(c2-c2ccncc2)CCS3)cc1 [GI98581],1%,0%,0%,9%,15%,0%,0%,20%,0%,13%,23%,0%,13%,9%,28%,–,130 nM,–
COc1cccc(NC(=O)Nc2ccc(C)c(-c3ccc(C(=O)Nc4ccncc4)cc3)c2)c1 [GSK1398474],0%,4%,0%,21%,0%,0%,0%,12%,0%,30%,12%,0%,16%,0%,23%,–,–,–
c1ccc(-c2ccnc3[nH]ccc23)cc1 [SB-693578],68%,0%,4%,16%,0%,0%,0%,0%,0%,6%,40%,0%,6%,0%,33%,470 nM,–,–
COc1ccc(Nc2nccc(N3CCC(NC(=O)C(C)c4ccc(Cl)cc4)C3)n2)cc1 (stereo not drawn) [GSK1379735],14%,0%,0%,18%,19%,14%,0%,0%,0%,22%,17%,0%,9%,0%,25%,–,–,–
O=C(Nc1n[nH]c2cc(-c3ccsc3)ccc12)C1CC1 [SB-732932],56%,47%,11%,18%,21%,28%,26%,45%,0%,0%,0%,0%,21%,9%,9%,120 nM,–,–
COc1ccc(CSc2nnc(-c3ccc4nccn4c3)o2)cc1C(F)(F)F,16%,28%,13%,21%,23%,0%,7%,15%,21%,6%,6%,13%,4%,44%,29%,22 nM,–,–
Cc1ccccc1-c1cc(-c2c[nH]nc2-c2ccccn2)ccn1 [GW680061],0%,0%,0%,17%,0%,9%,0%,0%,0%,1%,12%,0%,3%,0%,22%,–,130 nM,–
Cc1c(Cn2c3ccccc3n3c(=O)cc(N4CCOCC4)nc23)cccc1C(F)(F)F [GSK2306394],0%,0%,0%,11%,0%,10%,6%,0%,9%,0%,0%,0%,19%,0%,2%,–,–,–
Cc1ccc(NC(=O)Nc2ccc(Cl)cc2)cc1-c1ccc(C(=O)Nc2ccncc2)cc1 [GSK1398472],0%,2%,5%,28%,0%,15%,0%,0%,0%,22%,23%,0%,0%,0%,46%,–,–,–
Nc1cccc(-c2ccc3c(N)n[nH]c3c2)n1 [GSK2192730],56%,10%,0%,0%,0%,0%,0%,9%,0%,1%,0%,0%,0%,0%,21%,130 nM,–,–
CNC(=O)c1ccc(C)c(-n2c(C)cc(OCc3ccc(F)cc3F)c(Br)c2=O)c1,0%,0%,0%,0%,7%,0%,0%,2%,0%,0%,0%,0%,2%,0%,0%,–,–,120 nM
CNCc1ccc2nc(NC(=O)c3ccc(C(C)(C)C)cc3)cn2c1,0%,13%,12%,1%,0%,2%,0%,0%,7%,0%,13%,5%,8%,17%,16%,–,> 10000 nM,–
CNc1cc(-c2ccc3c(N)n[nH]c3c2)nc(N)n1 [GSK2224810],64%,0%,0%,0%,21%,29%,43%,56%,0%,13%,13%,0%,0%,0%,5%,–,–,–
CSc1ccc(-c2nc3n(c2-c2ccncc2)CCC3)cc1 [SKF-105561],0%,16%,0%,12%,4%,5%,0%,2%,21%,0%,0%,6%,0%,6%,8%,–,–,–
Fc1ccc(-c2nc[nH]c2-c2ccncc2)cc1 [SB-217360],0%,4%,33%,0%,13%,0%,5%,50%,0%,0%,18%,4%,0%,0%,10%,–,67 nM,–
COc1nccc(-c2c(-c3ccc(F)cc3)ncn2CCCN2CCOCC2)n1 [SB-282852],0%,55%,41%,49%,0%,0%,0%,0%,0%,0%,18%,0%,3%,3%,25%,–,160 nM,–
Cc1ccc(NC(=O)Nc2ccc(Cl)c(C(F)(F)F)c2)cc1-c1ccc(C(=O)Nc2ccncc2)cc1 [GSK1398470],3%,1%,0%,34%,5%,1%,0%,0%,0%,14%,2%,0%,16%,0%,0%,–,310 nM,90 nM
Nc1nccc(-c2c(-c3ccc(F)cc3)ncn2C2CCN(Cc3ccccc3)CC2)n1 [SB-219980],0%,0%,0%,0%,0%,7%,0%,0%,9%,0%,55%,15%,0%,0%,16%,–,46 nM,–
